Data published in PubChem BioAssay (NCI).
About 83,000 compounds went through this panel and 20% of them were active in at least one assay; those are over-represented in the sample as a whole.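 Step 1: grow cells in 96-well plates. Step 2: add test compound at a single concentration. Step 3: incubate 48 h. Step 4: record percent growth.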 Unmarked numbers belong to inactive results. The source made the active and inactive calls. How the source made its calls: active means growth percent below 10; inactive means the rest.

Experiments:
Assay in all cases: NCI-60 one-dose screen, 48 h (100 = growth as untreated, 0 = no growth, -100 = all killed)
Settings in all cases: 10 µM unless noted
DU-145 prostate = test system: DU-145 prostate
K-562 leukemia = test system: K-562 leukemia
MALME-3M melanoma = test system: MALME-3M melanoma
MDA-MB-231 breast = test system: MDA-MB-231 breast
RXF 393 renal = test system: RXF 393 renal
SF-268 CNS = test system: SF-268 CNS
SF-295 CNS = test system: SF-295 CNS
SF-539 CNS = test system: SF-539 CNS
UACC-257 melanoma = test system: UACC-257 melanoma
HCT-15 colon = test system: HCT-15 colon
HT29 colon = test system: HT29 colon
SNB-75 CNS = test system: SNB-75 CNS
SNB-19 CNS = test system: SNB-19 CNS
U251 CNS = test system: U251 CNS
SK-MEL-5 melanoma = test system: SK-MEL-5 melanoma
UACC-62 melanoma = test system: UACC-62 melanoma
LOX IMVI melanoma = test system: LOX IMVI melanoma
SK-MEL-28 melanoma = test system: SK-MEL-28 melanoma
PC-3 prostate = test system: PC-3 prostate

Question: Which results are given for `C=C1C(=O)O[C@H]2[C@H]1CC/C(COC(=O)C(=O)c1cn(C)c3ccc(OC)cc13)=C\CC[C@@]1(C)O[C@@H]21`?
Answer: growth (DU-145 prostate): -79% (active); growth (K-562 leukemia): 2.97% (active); growth (MALME-3M melanoma): -74.8% (active); growth (MDA-MB-231 breast): -58.4% (active); growth (RXF 393 renal): -94.8% (active); growth (SF-268 CNS): -40.6% (active); growth (SF-295 CNS): 10.2%; growth (SF-539 CNS): -66.9% (active); growth (UACC-257 melanoma): -72.1% (active); growth (HCT-15 colon): -53.1% (active); growth (HT29 colon): -52.7% (active); growth (SNB-75 CNS): -76.7% (active); growth (SNB-19 CNS): -13.8% (active); growth (U251 CNS): -92.5% (active); growth (SK-MEL-5 melanoma): -100% (active); growth (UACC-62 melanoma): -84.8% (active); growth (LOX IMVI melanoma): -88.5% (active); growth (SK-MEL-28 melanoma): -65.3% (active)

Question: For `Cc1nc2ccccc2n1CC1NC(=O)NC1=O` (stereo not drawn), which growth (DU-145 prostate) is on record?
Answer: 110%

Question: What about the growth (K-562 leukemia) of the same molecule?
Answer: 99.9%

Question: What about the growth (MALME-3M melanoma) of the same molecule?
Answer: 102%

Question: And the growth (MDA-MB-231 breast)?
Answer: 102%

Question: And the growth (RXF 393 renal)?
Answer: 103%

Question: And the growth (SF-268 CNS)?
Answer: 96.1%

Question: And the growth (SF-295 CNS)?
Answer: 107%

Question: And the growth (SF-539 CNS)?
Answer: 99.4%

Question: And the growth (UACC-257 melanoma)?
Answer: 99.1%

Question: What about the growth (HCT-15 colon) of the same molecule?
Answer: 104%

Question: What about the growth (HT29 colon) of the same molecule?
Answer: 105%

Question: What about the growth (SNB-75 CNS) of the same molecule?
Answer: 78.7%

Question: And the growth (SNB-19 CNS)?
Answer: 98.4%

Question: What about the growth (U251 CNS) of the same molecule?
Answer: 103%

Question: What about the growth (PC-3 prostate) of the same molecule?
Answer: 96.2%

Question: What about the growth (SK-MEL-5 melanoma) of the same molecule?
Answer: 100%

Question: What about the growth (UACC-62 melanoma) of the same molecule?
Answer: 98.4%

Question: And the growth (LOX IMVI melanoma)?
Answer: 95.6%

Question: And the growth (SK-MEL-28 melanoma)?
Answer: 99.4%

Question: For `CCSC1=NC2C(N(CC)C(=O)N2CC)N1/N=C/C=C/c1ccccc1[N+](=O)[O-]` (stereo not drawn), which growth (DU-145 prostate) is on record?
Answer: 5.79% (active)

Question: And the growth (K-562 leukemia)?
Answer: 10.4%

Question: And the growth (MALME-3M melanoma)?
Answer: 36.2%

Question: What about the growth (MDA-MB-231 breast) of the same molecule?
Answer: -1.7% (active)

Question: What about the growth (RXF 393 renal) of the same molecule?
Answer: 41.5%

Question: What about the growth (SF-268 CNS) of the same molecule?
Answer: 45.2%

Question: What about the growth (SF-295 CNS) of the same molecule?
Answer: 8.87% (active)

Question: And the growth (SF-539 CNS)?
Answer: -26.3% (active)

Question: And the growth (UACC-257 melanoma)?
Answer: 61.1%

Question: What about the growth (HCT-15 colon) of the same molecule?
Answer: 10.7%

Question: What about the growth (HT29 colon) of the same molecule?
Answer: 3.47% (active)

Question: And the growth (SNB-75 CNS)?
Answer: 23.8%

Question: What about the growth (SNB-19 CNS) of the same molecule?
Answer: 22.1%

Question: And the growth (PC-3 prostate)?
Answer: 22.9%

Question: And the growth (SK-MEL-5 melanoma)?
Answer: -38.6% (active)

Question: And the growth (UACC-62 melanoma)?
Answer: 25.5%

Question: What about the growth (LOX IMVI melanoma) of the same molecule?
Answer: 14.3%

Question: What about the growth (SK-MEL-28 melanoma) of the same molecule?
Answer: 54.5%

Question: With `O=C(COc1ccc(/C=C2\Oc3ccccc3C2=O)cc1)Nc1nc2c(s1)CCCC2` as the molecule, how does the growth (DU-145 prostate) read?
Answer: -79.7% (active)

Question: What about the growth (K-562 leukemia) of the same molecule?
Answer: 20.9%

Question: And the growth (MALME-3M melanoma)?
Answer: 22.6%

Question: What about the growth (MDA-MB-231 breast) of the same molecule?
Answer: 22.2%

Question: And the growth (RXF 393 renal)?
Answer: -5.41% (active)

Question: And the growth (SF-268 CNS)?
Answer: -9.96% (active)

Question: And the growth (SF-295 CNS)?
Answer: 101%

Question: And the growth (SF-539 CNS)?
Answer: -95.7% (active)

Question: What about the growth (UACC-257 melanoma) of the same molecule?
Answer: 104%

Question: And the growth (HCT-15 colon)?
Answer: 89.7%

Question: And the growth (HT29 colon)?
Answer: 30.2%

Question: What about the growth (SNB-75 CNS) of the same molecule?
Answer: -76.6% (active)

Question: And the growth (SNB-19 CNS)?
Answer: 83%

Question: And the growth (U251 CNS)?
Answer: -44.4% (active)

Question: And the growth (PC-3 prostate)?
Answer: 12.3%

Question: What about the growth (SK-MEL-5 melanoma) of the same molecule?
Answer: 103%

Question: What about the growth (UACC-62 melanoma) of the same molecule?
Answer: 75.6%

Question: What about the growth (LOX IMVI melanoma) of the same molecule?
Answer: -57.3% (active)

Question: What about the growth (SK-MEL-28 melanoma) of the same molecule?
Answer: 117%

Question: How did the growth (DU-145 prostate) turn out when `Cc1ccc2nc(NC(=O)CSc3nc(-c4ccccc4)c(C#N)c(=O)n3Cc3ccccc3)sc2c1` was run?
Answer: 103%

Question: What about the growth (K-562 leukemia) of the same molecule?
Answer: 73.3%

Question: And the growth (MALME-3M melanoma)?
Answer: 78.6%

Question: What about the growth (MDA-MB-231 breast) of the same molecule?
Answer: 82.5%

Question: What about the growth (RXF 393 renal) of the same molecule?
Answer: 75.8%

Question: And the growth (SF-268 CNS)?
Answer: 92.1%

Question: What about the growth (SF-295 CNS) of the same molecule?
Answer: 95.3%

Question: And the growth (SF-539 CNS)?
Answer: 90.4%

Question: What about the growth (UACC-257 melanoma) of the same molecule?
Answer: 98.3%

Question: What about the growth (HCT-15 colon) of the same molecule?
Answer: 96.6%

Question: And the growth (HT29 colon)?
Answer: 105%

Question: What about the growth (SNB-75 CNS) of the same molecule?
Answer: 63.5%

Question: What about the growth (SNB-19 CNS) of the same molecule?
Answer: 78.3%

Question: And the growth (U251 CNS)?
Answer: 87.8%

Question: And the growth (PC-3 prostate)?
Answer: 71.9%

Question: And the growth (SK-MEL-5 melanoma)?
Answer: 83.1%

Question: What about the growth (UACC-62 melanoma) of the same molecule?
Answer: 53.5%

Question: What about the growth (LOX IMVI melanoma) of the same molecule?
Answer: 83.1%

Question: And the growth (SK-MEL-28 melanoma)?
Answer: 79.1%

Question: With `O=c1ccn2nc3ccccc3c2[nH]1` as the molecule, how does the growth (DU-145 prostate) read?
Answer: 128%

Question: What about the growth (K-562 leukemia) of the same molecule?
Answer: 98.5%

Question: And the growth (MALME-3M melanoma)?
Answer: 86.7%

Question: And the growth (MDA-MB-231 breast)?
Answer: 91.3%

Question: What about the growth (RXF 393 renal) of the same molecule?
Answer: 123%

Question: What about the growth (SF-268 CNS) of the same molecule?
Answer: 110%

Question: And the growth (SF-295 CNS)?
Answer: 118%

Question: What about the growth (SF-539 CNS) of the same molecule?
Answer: 95.9%

Question: What about the growth (UACC-257 melanoma) of the same molecule?
Answer: 130%

Question: And the growth (HCT-15 colon)?
Answer: 91.7%

Question: And the growth (HT29 colon)?
Answer: 96.1%

Question: And the growth (SNB-75 CNS)?
Answer: 85.2%

Question: What about the growth (SNB-19 CNS) of the same molecule?
Answer: 95.5%

Question: And the growth (U251 CNS)?
Answer: 96.4%

Question: What about the growth (PC-3 prostate) of the same molecule?
Answer: 88%

Question: What about the growth (SK-MEL-5 melanoma) of the same molecule?
Answer: 96%

Question: What about the growth (UACC-62 melanoma) of the same molecule?
Answer: 92.5%

Question: And the growth (LOX IMVI melanoma)?
Answer: 96.3%

Question: And the growth (SK-MEL-28 melanoma)?
Answer: 182%

Question: Which results are given for `CCc1c2c(nc3ccc(OC(=O)OCc4ccc(B5OC(C)(C)C(C)(C)O5)cc4)cc13)-c1cc3c(c(=O)n1C2)COC(=O)[C@]3(O)CC`?
Answer: growth (DU-145 prostate): 4.84% (active); growth (K-562 leukemia): 13.1%; growth (MALME-3M melanoma): -43.9% (active); growth (MDA-MB-231 breast): 17.4%; growth (RXF 393 renal): -64.7% (active); growth (SF-268 CNS): -7.41% (active); growth (SF-295 CNS): 0.0181% (active); growth (SF-539 CNS): -62.9% (active); growth (UACC-257 melanoma): -60% (active); growth (HCT-15 colon): 9.28% (active); growth (HT29 colon): 24.8%; growth (SNB-75 CNS): -21.5% (active); growth (SNB-19 CNS): 1.62% (active); growth (PC-3 prostate): 14.9%; growth (SK-MEL-5 melanoma): -84.2% (active); growth (UACC-62 melanoma): -80.8% (active); growth (LOX IMVI melanoma): -67.8% (active); growth (SK-MEL-28 melanoma): -0.304% (active)

Question: For `COc1ccc(N2CCN(c3nc(-c4cc(OC)c(OC)c(OC)c4)nc4ccccc34)CC2)cc1`, which growth (DU-145 prostate) is on record?
Answer: 93.5%

Question: What about the growth (K-562 leukemia) of the same molecule?
Answer: 79.1%

Question: And the growth (MALME-3M melanoma)?
Answer: 108%

Question: And the growth (MDA-MB-231 breast)?
Answer: 71%

Question: What about the growth (RXF 393 renal) of the same molecule?
Answer: 92.6%

Question: What about the growth (SF-268 CNS) of the same molecule?
Answer: 87.7%

Question: What about the growth (SF-295 CNS) of the same molecule?
Answer: 95.2%

Question: And the growth (SF-539 CNS)?
Answer: 96.9%

Question: And the growth (UACC-257 melanoma)?
Answer: 102%

Question: And the growth (HCT-15 colon)?
Answer: 61.8%

Question: What about the growth (HT29 colon) of the same molecule?
Answer: 81.5%

Question: And the growth (SNB-75 CNS)?
Answer: 84.5%

Question: And the growth (SNB-19 CNS)?
Answer: 93.5%

Question: What about the growth (U251 CNS) of the same molecule?
Answer: 96.1%

Question: What about the growth (PC-3 prostate) of the same molecule?
Answer: 41.3%

Question: What about the growth (SK-MEL-5 melanoma) of the same molecule?
Answer: 46.4%

Question: And the growth (UACC-62 melanoma)?
Answer: 56%

Question: What about the growth (LOX IMVI melanoma) of the same molecule?
Answer: 79.3%

Question: What about the growth (SK-MEL-28 melanoma) of the same molecule?
Answer: 87.1%

Question: What does the source list for `O=c1ssc(Cl)c1-c1ccccc1`?
Answer: growth (DU-145 prostate): 113%; growth (K-562 leukemia): 102%; growth (MALME-3M melanoma): 100%; growth (MDA-MB-231 breast): 97%; growth (RXF 393 renal): 86.7%; growth (SF-268 CNS): 134%; growth (SF-295 CNS): 102%; growth (SF-539 CNS): 90.7%; growth (UACC-257 melanoma): 91.3%; growth (HCT-15 colon): 101%; growth (HT29 colon): 103%; growth (SNB-75 CNS): 90.5%; growth (SNB-19 CNS): 111%; growth (U251 CNS): 104%; growth (PC-3 prostate): 79.5%; growth (SK-MEL-5 melanoma): 97.1%; growth (UACC-62 melanoma): 95.4%; growth (LOX IMVI melanoma): 92.5%; growth (SK-MEL-28 melanoma): 100%
